Inhibition data for 91 compounds are collected here from PubChem BioAssay AID588689 (Southern Research Specialized Biocontainment Screening …, 2011).

SMILES strings stand for the structures. In all, about 340,000 compounds went through this assay and about 1,000 (0.29%) were called active. Rule as the data show it: inconclusive = inhibition above about 29% without an active follow-up result; inactive = below that. Only a sample is shown. Entries with a potency or affinity are not part of this list.

The test addresses Genome polyprotein (Dengue virus type 2 (strain 16681-PDK53)) (UniProt P29991). The test can be described thus: Dengue-2 NS5 methyltransferase inhibitors, primary screen, biochemical, confirmation dose response (AID 588689). The settings on record: Dengue-2 NS5 methyltransferase capping enzyme assay, at 25 µM, stronger effect = higher value.
Where [1] appears, read: measured here: pilot screen replicate inhibition.

What is called inhibition is the relative decrease from the control value, in per cent. For the compound `CC(C)(CNC(=O)c1cc(Cl)c(O)c(Cl)c1)N1CCCCC1`, the inhibition was 3.57% (inactive). On the same count and under the same terms, to `N=C1/C(=C\c2ccc(OC(=O)c3ccccc3)cc2)C(=O)N=C2SC(N3CCOCC3)=NN12` belongs 3.46% (inactive). In the case of `CCC1=NN2C(=N)/C(=C\c3ccc(OCCOc4ccc(NC(C)=O)cc4)c(OC)c3)C(=O)N=C2S1`, the inhibition is 4.57% (inactive).

Consider `CCC1=NN2C(=N)/C(=C/c3ccc(OS(=O)(=O)c4ccccc4)c(OC)c3)C(=O)N=C2S1`, for which the inhibition was 4.04% (inactive). The same measure, in the same setting: for `N=C1/C(=C\c2ccc(OC(=O)c3ccc(F)cc3)cc2)C(=O)N=C2SC(N3CCCC3)=NN12` the value was -2.77% (inactive); for `Cc1ccc(C(=O)Oc2ccc(/C=C3\C(=N)N4N=C(N5CCOCC5)SC4=NC3=O)cc2)cc1`, 9.04% (inactive).

Regarding `N=C1/C(=C\c2ccc(OC(=O)c3ccccc3Cl)cc2)C(=O)N=C2SC(N3CCOCC3)=NN12`, the inhibition was 34.8% (inactive). Same read-out and setting: for `COCCN(CCOC)S(=O)(=O)c1ccc(C(=O)NCCCN2CCOCC2)cc1` the value was -2.15% (inactive); for `O=C(c1ccco1)N1CCN(C(=S)Nc2ccccc2Cl)CC1`, 1.93% (inactive). On to `Cc1cc2n(n1)C(c1ccsc1)Nc1ccccc1-2` (stereo not drawn), for which the inhibition was -9.35% (inactive). The same measure, in the same setting: for `C/C(=C\COc1cc(=O)[nH]c2ccccc12)CCC(O)C(C)(C)O` (stereo not drawn) the value was -11.2% (inactive); for `Cc1nc2ccccc2n1CC(=O)NC(C)C1CC2CCC1C2` (stereo not drawn), -6.66% (inactive).

Take `C=CCn1c(SCc2ccc(F)cc2)nc2c1c(=O)[nH]c(=O)n2C`: the inhibition is -3.48% (inactive).

For `Cc1nn(CC(=O)Nc2cccnc2)c(C)c1[N+](=O)[O-]`, the inhibition was -9.49% (inactive). The same measure, in the same setting: to `C/C(=N/NC(=O)Cc1ccccc1)c1ccc(C)s1` belongs 5.19% (inactive); to `Cc1ccc(C2=NOC(=O)/C2=C\c2ccccc2)cc1`, 27.9% (inactive). With `O=C1ON=C(c2ccccc2)/C1=C/c1ccccc1`, the inhibition was 27% (inactive). The inhibition under setting [1] was determined as 8.25%. The like results for `O=C1ON=C(c2ccccc2)/C1=C/c1ccc(O)cc1` were, in that order, 42% (inactive) and 20.8%. Take `O=C1ON=C(c2ccccc2)/C1=C/c1ccc(O)c(O)c1`: the inhibition is 28.7% (inactive). Still for that read-out and setting: for `O=c1[nH]c2cc(Cl)cc(Cl)c2[nH]c1=O` the value was -3.92% (inactive); for `CSc1nc(N(C)C)nc(N(C#N)CCOC(C)=O)n1`, 0.74% (inactive). The same measure, in the same setting: to `COc1ccc(NS(=O)(=O)c2cc(NC(=O)[C@@H](NC(=O)c3ccccc3)C(C)C)ccc2C)cc1` belongs -3.89% (inactive); to `CC(=O)Nc1c(C(=O)O)[nH]c2ccccc12`, -4.8% (inactive).

With `O=C(O)c1[nH]c2ccccc2c1-c1ccccc1`, the inhibition is -4.76% (inactive). As for `COc1ccc(CN=Cc2c(C(=O)O)[nH]c3ccccc23)cc1`, the inhibition is -3.12% (inactive). The same measure, in the same setting: to `O=C(O)CCc1c(C(=O)O)[nH]c2ccccc12` belongs -0.56% (inactive). Still for that read-out and setting: for `COc1cc(CC(=O)O)ccc1OCc1ccccc1` the value was -5.48% (inactive); for `C=CCOc1ccc(C(c2c(C)n(C)n(-c3ccccc3)c2=O)c2c(C)n(C)n(-c3ccccc3)c2=O)cc1`, -3.27% (inactive). `Cc1[nH]c2ccccc2c1SCC(=O)O`: the inhibition was -8.76% (inactive). The same measure, in the same setting: for `COc1cc(C(NC(C)=O)NC(C)=O)ccc1OCc1ccccc1` the value was -12.5% (inactive); for `COc1ccc2sc(N(CCCN(C)C)C(=O)c3ccc(C(=O)c4ccccc4)cc3)nc2c1`, 0% (inactive); for `CN(Cc1ccccc1F)C(=O)C1CCCN(C(=O)c2ccc(Cl)cc2)C1` (stereo not drawn), 3.62% (inactive). As to `COc1ccc(NS(=O)(=O)c2ccc3c(c2)N(C(C)=O)CCS3)cc1`, the inhibition was -7.87% (inactive). The same measure, in the same setting: for `CCOc1nc(C)ccc1-c1noc(C)n1` the value was 0% (inactive). Same read-out and setting: to `COCc1c(Br)c(C)nc(OCC(=O)O)c1C#N` belongs 0.8% (inactive); to `CCCCN(C(=O)CCC(=O)Nc1cc(C)on1)C(C(=O)NC1CCCC1)c1ccc(F)cc1` (stereo not drawn), -14.2% (inactive); to `N#Cc1cc2c(nc1SCc1cccc(Cl)c1)CCCCC2`, 4.4% (inactive).

Turning to `Cc1ccc(C(=O)OCC(=O)N2CCC(C)CC2)cc1S(=O)(=O)N1CCCCC1`, the inhibition is -4.55% (inactive). Take `CCCCSC1=N/C(=C/c2ccsc2)C(=O)N1c1ccccc1`: the inhibition is -1.97% (inactive).

Consider `Fc1cccc(COc2ccccc2C(=S)N2CCCC2)c1`, for which the inhibition was -5.22% (inactive). On the same count and under the same terms, for `Cc1[nH]c2ccccc2c1C(C[N+](=O)[O-])c1cccc(O)c1` (stereo not drawn) the value was -3.77% (inactive); for `CCS(=O)(=O)Nc1c(C(=O)O)[nH]c2ccccc12`, -0.33% (inactive); for `C#CCOCCOCCOCCNc1nc(N2CCN(C(=O)[C@H](CO)n3cc([C@@H](N)C(C)C)nn3)CC2)nc(N2CCN(C(=O)[C@H](CCCCN)n3cc([C@@H](N)[C@H](C)CC)nn3)CC2)n1`, 0% (inactive). In the case of `Cc1ccc(/C=N/NC(=O)c2ccncc2)cc1`, the inhibition is -7.15% (inactive). Turning to `Cc1ccsc1/C=N/NC(=O)c1ccncc1`, the inhibition was -0.74% (inactive). The same measure, in the same setting: to `Cn1c(=O)c(/C(N)=N/OC(=O)c2ccccc2)cn(-c2ccccc2)c1=O` belongs 0% (inactive). As to `Cc1nc2nc(C)c(NS(=O)(=O)c3ccc(C4CCCCC4)cc3)c(=O)n2[nH]1`, the inhibition was -5.01% (inactive).

With `CCc1nc2nc(C)c(NS(=O)(=O)c3ccc(C4CCCCC4)cc3)c(=O)n2[nH]1`, the inhibition is 7.51% (inactive). Same read-out and setting: for `Cc1cc(Br)ccc1NC(=O)c1ccc(-n2cncn2)c([N+](=O)[O-])c1` the value was 5.79% (inactive); for `O=C(CCCCCNc1nc(=S)[nH]c2ccccc12)NCCC1=CCCCC1`, -4.45% (inactive); for `CCCCn1c(N)c(N(CC(C)C)C(=O)C2CCCO2)c(=O)[nH]c1=O` (stereo not drawn), -0.74% (inactive). On the same count and under the same terms, to `COc1cc2c(cc1OC)C1c3ccc(OC)c(OC)c3OCC1(O)C2` (stereo not drawn) belongs 3.23% (inactive); to `CCOc1ccc(NC(=O)CN(C)C(=O)c2ccncc2)cc1OCC`, 4.54% (inactive). Still for that read-out and setting: for `O=C(CCOc1ccccc1)N1CCCC(Nc2ccccc2)C1` (stereo not drawn) the value was -3.45% (inactive). On to `COc1cccc(CNC(=O)[C@H](C)NC(=O)C2CCN(S(=O)(=O)c3ccccc3)CC2)c1`, for which the inhibition is -6.35% (inactive). Same read-out and setting: for `CC12CCC(=O)N1C(C(=O)Nc1nccs1)CS2` (stereo not drawn) the value was -5.93% (inactive); for `O=C(O)CSc1nc(-c2ccccc2)nc2c1oc1ccccc12`, 5.73% (inactive). Still for that read-out and setting: for `Cc1nc(SCC(=O)O)c2oc3ccccc3c2n1` the value was -1.65% (inactive). The same measure, in the same setting: for `CC(C)(C)c1ccc(C(=O)Nc2c3c(nn2C(C)(C)C)CS(=O)(=O)C3)cc1` the value was -9.75% (inactive). As for `CCCOC(=O)CSC1=C(C#N)C(c2ccccc2OC)C(C#N)C(=O)N1` (stereo not drawn), the inhibition is -15.9% (inactive). For the compound `CNC(=O)CC1C(=O)N(C)C(=S)N1NC(=O)c1ccccc1` (stereo not drawn), the inhibition is 2.33% (inactive).

In the case of `COc1cc(C)ccc1OCCOc1ccccc1Cl`, the inhibition is -4.77% (inactive). For `COc1cc(CO)cc(Br)c1OCC(=O)O`, the inhibition was -12.1% (inactive). Consider `CCc1ccc(N=C2NC(=O)/C(=C/c3ccc(OCC(=O)O)c(OC)c3)S2)cc1`, for which the inhibition was -3.47% (inactive). Still for that read-out and setting: to `Cc1ccc(S(=O)(=O)NCCC(=O)Nc2nccs2)cc1` belongs -0.76% (inactive); to `Cc1cccc(N(CC(=O)Nc2ccccc2-c2ccccc2)S(=O)(=O)c2ccccc2)c1C`, 1.45% (inactive); to `CC(C)(C)c1csc(CS(=O)(=O)c2ccccn2)n1`, -4.67% (inactive). The same measure, in the same setting: for `Cc1ccc(NC(=O)c2ccc(S(=O)(=O)Nc3c(C)n(C)n(-c4ccccc4)c3=O)cc2)nc1` the value was -5.09% (inactive); for `Cc1ccccc1NC(=O)CSc1n[nH]c(-c2ccco2)n1`, 0.76% (inactive). On the same count and under the same terms, to `CSc1nnc(-c2ccccc2)c(-c2ccccc2)n1` belongs -5.41% (inactive). Turning to `Cc1ccc(NC(=O)CSc2nnc(-c3ccco3)c(-c3ccco3)n2)cc1`, the inhibition was 14.3% (inactive). `Cc1cccc(NC(=O)CSc2nnc(-c3ccco3)o2)c1C`: the inhibition was 3.22% (inactive). The same measure, in the same setting: to `Cc1cccc(NC(=O)CSc2nnc(-c3ccco3)c(-c3ccco3)n2)c1` belongs 25.8% (inactive); to `O=C(CSc1nnc(-c2ccco2)c(-c2ccco2)n1)c1ccccc1`, 29.5% (inactive); to `COc1cccc(NC(=O)c2ccc3c(O)c(S(=O)(=O)c4ccccc4)c(=O)[nH]c3c2)c1`, 4.09% (inactive). The same measure, in the same setting: for `CCCCn1c(N)c(N(CC(C)C)C(=O)CC2CCCCC2)c(=O)[nH]c1=O` the value was -11.5% (inactive); for `C[C@@H]1CC2[C@@H]3CC[C@H]4CC(=O)CC[C@]4(C)C3=CC[C@]2(C)[C@@]1(O)C(=O)CO` (stereo partly drawn), -1.96% (inactive); for `CC1=C(C(=O)Nc2cccc(C(=O)NC(C)c3ccccc3)c2)SCCO1` (stereo not drawn), -4.13% (inactive). Still for that read-out and setting: for `CCOc1cc(C(=O)O)cc(Cl)c1OCC#N` the value was -2.72% (inactive); for `CCOc1cc(C=O)cc(Cl)c1OCC(N)=O`, -2.73% (inactive).

Turning to `O=c1[nH]c2ccc(S(=O)(=O)N3CCN(Cc4ccccc4)CC3)cc2[nH]c1=O`, the inhibition was -2.74% (inactive). Still for that read-out and setting: for `CC(=O)Nc1ccc(-c2csc(NC(=O)C3CCN(S(=O)(=O)c4cccs4)CC3)n2)cc1` the value was -5.78% (inactive); for `Cc1ccc(N2C(=O)c3ccc(C(=O)O)cc3C2=O)cc1C`, 9.14% (inactive). Still for that read-out and setting: to `Cc1ccc(N2C(=O)c3ccccc3C2=O)cc1C` belongs -5.39% (inactive).

In the case of `COC(=O)c1c(C(=O)OC)c(-c2ccccc2)n2c1CCC2`, the inhibition was 1.6% (inactive). Same read-out and setting: to `O=C(O)/C(=C/c1ccc(Cl)c([N+](=O)[O-])c1)c1ccc(S(=O)(=O)N2CCCCC2)s1` belongs 15.9% (inactive); to `O=C(O)/C(=C\c1ccc(Cl)c([N+](=O)[O-])c1)c1ccc(S(=O)(=O)N2CCCC2)s1`, 0.37% (inactive). Still for that read-out and setting: for `O=C(CN1C(=O)C2CCCCC2C1=O)OCC(=O)c1ccc(Cl)s1` (stereo not drawn) the value was -7.27% (inactive); for `O=S(=O)(c1ccc(=S)[nH]c1)N1CCOCC1`, -8.4% (inactive). Same read-out and setting: to `COC(=O)c1cccc(NC(=O)C2CCCN2C(=O)c2cccs2)c1` (stereo not drawn) belongs -0.73% (inactive); to `Cc1cc(C(=O)N/N=C2/CC(C)CC(C)(C)C2)c(C)o1` (stereo not drawn), -5.92% (inactive).
